This passage reports growth results from PubChem BioAssay (NCI).

Test systems include HCT-15 colon; HT29 colon; SNB-75 CNS; SNB-19 CNS; PC-3 prostate; SK-MEL-5 melanoma; UACC-62 melanoma; LOX IMVI melanoma; SK-MEL-28 melanoma; SK-MEL-2 melanoma; EKVX NSCLC; SN12C renal; UO-31 renal; TK-10 renal; ACHN renal; CAKI-1 renal; A498 renal; CCRF-CEM leukemia; MOLT-4 leukemia; U251 CNS.
What all share (assay): NCI-60 one-dose screen, 48 h (100 = growth as untreated, 0 = no growth, -100 = all killed)
What all share (settings): 10 µM unless noted

SMILES strings stand for the structures. This is part of a sample that, as a whole, favours compounds with a hit. Of some 83,000 tested, about 20% had one in any assay.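 The endpoint reported here, percent growth, reads 100 for growth as untreated, 0 for no net growth and -100 for all cells dead.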 A number with no mark means an inactive call. The source made the active and inactive calls. How the source made its calls: active means growth percent below 10; inactive means the rest.

On to `N#C/C(=C/C=C/c1ccccc1)S(=O)c1ccccc1` (stereo unspecified), for which the growth in the assay on HCT-15 colon was -9.4% (active); in the assay with HT29 colon, -6% (active); in the assay with SNB-75 CNS, 20.8%; in the assay with SNB-19 CNS, -5.13% (active); with PC-3 prostate, -34.1% (active); in the assay on SK-MEL-5 melanoma it was -84.7% (active). In addition, the growth with UACC-62 melanoma is -57% (active); in the assay with LOX IMVI melanoma, -80.7% (active); with SK-MEL-28 melanoma, -67.9% (active); in the assay on SK-MEL-2 melanoma, -15.9% (active); with EKVX NSCLC, -6.51% (active); with SN12C renal it was -52.5% (active). For the same compound, the growth in the assay on UO-31 renal was -63.4% (active); with TK-10 renal it was -89.8% (active); in the assay with ACHN renal, -74.4% (active); in the assay with CAKI-1 renal it was -25.6% (active); in the assay on A498 renal it was -68.4% (active); with CCRF-CEM leukemia it was -5.68% (active). In addition, the growth in the assay on MOLT-4 leukemia was -1.2% (active).
For `C/C=C(/C)C(=O)O[C@@H]1CC(C)(C)CC2C34OC(=O)[C@@]21CC[C@@]3(C)[C@]1(C)CCC2C(C)(C)C(=O)CC[C@]2(C)C1C[C@@H]4O` (stereo partly specified), the growth with HCT-15 colon is 38.4%; in the assay with HT29 colon it was 65.1%; with SNB-75 CNS, 64.1%; with SNB-19 CNS it was 78.6%; in the assay on PC-3 prostate, 25.4%; with SK-MEL-5 melanoma, 27.8%. The growth with UACC-62 melanoma was 55.3%; with LOX IMVI melanoma, 33.5%; in the assay on SK-MEL-28 melanoma it was 75.8%; in the assay with SK-MEL-2 melanoma, 80.3%; in the assay on EKVX NSCLC, 50.1%; in the assay with SN12C renal it was 83.7%. In addition, the growth is 67.8% with UO-31 renal; 73.2% with TK-10 renal; 85.9% in the assay on ACHN renal; 59.6% in the assay with CAKI-1 renal; 69.3% in the assay with A498 renal; 36.3% in the assay with CCRF-CEM leukemia. Besides, the growth in the assay on MOLT-4 leukemia was 24.2%.
On to `COc1ccc(N2C(=O)/C(=C/C(Cl)=C/c3ccc([N+](=O)[O-])cc3)SC2=S)cc1`, for which the growth with HCT-15 colon is -24.1% (active); with HT29 colon it was -20.9% (active); in the assay on SNB-75 CNS, -33.8% (active); in the assay with SNB-19 CNS, 2.68% (active); in the assay on PC-3 prostate, 2.17% (active); in the assay on SK-MEL-5 melanoma, 29.3%. For the same compound, the growth in the assay with UACC-62 melanoma was -25.2% (active); in the assay with LOX IMVI melanoma, -86.2% (active); with SK-MEL-28 melanoma, 13.7%; in the assay with SK-MEL-2 melanoma, 37.4%; in the assay with EKVX NSCLC, -3.04% (active); with SN12C renal, -3.33% (active). Further, the growth with UO-31 renal is -97.7% (active); in the assay with TK-10 renal, -26.7% (active); in the assay with ACHN renal, -68% (active); with CAKI-1 renal, 0.845% (active); with A498 renal, 63.2%; with CCRF-CEM leukemia, 0.216% (active). For the same compound, in the assay with MOLT-4 leukemia, the growth was 2.36% (active).
On to `Cc1cccc(CN(Nc2ccccc2)c2ccccc2)n1`, for which the growth in the assay with HCT-15 colon is 92.1%; in the assay with HT29 colon it was 96.3%; in the assay with SNB-75 CNS, 93.1%; in the assay on SNB-19 CNS, 106%; with PC-3 prostate, 85.7%; with SK-MEL-5 melanoma, 97.9%. The growth is 96.3% in the assay on UACC-62 melanoma; 98.5% with LOX IMVI melanoma; 98.7% in the assay on SK-MEL-28 melanoma; 115% in the assay on SK-MEL-2 melanoma; 79.4% in the assay on EKVX NSCLC; 97.8% in the assay with SN12C renal. In addition, the growth in the assay with UO-31 renal is 91.8%; in the assay with TK-10 renal, 108%; in the assay on ACHN renal it was 102%; with CAKI-1 renal, 87.3%; with A498 renal, 98%; with CCRF-CEM leukemia it was 91.2%. In the assay with MOLT-4 leukemia, the growth was 91.1%.
Consider `COc1cc(CNC(=O)CCCC/C=C/C(C)C)ccc1OCc1cn(-c2ccc(C(F)(F)F)cc2)nn1`, for which the growth is 59.7% in the assay on HCT-15 colon; 79% in the assay with HT29 colon; 49.7% with SNB-75 CNS; 76.1% with SNB-19 CNS; 46.7% in the assay on U251 CNS; 62.2% with PC-3 prostate. Further, the growth in the assay with UACC-62 melanoma is 84.3%; with LOX IMVI melanoma it was 60.3%; in the assay on SK-MEL-28 melanoma it was 107%; with SK-MEL-2 melanoma, 95.1%; in the assay on EKVX NSCLC, 88.3%; in the assay on SN12C renal, 20.5%. The growth is 70.5% in the assay with UO-31 renal; 92.8% in the assay with TK-10 renal; 90.2% in the assay with ACHN renal; 80.4% in the assay on CAKI-1 renal; 85.8% in the assay on A498 renal; 68.8% in the assay on CCRF-CEM leukemia. In addition, the growth in the assay on MOLT-4 leukemia was 80.3%.
Regarding `Cc1c2ccncc2c(C)c2c1c1ccccc1n2CCCCCC(=O)O`, the growth with HCT-15 colon was 87.1%; in the assay on HT29 colon, 101%; in the assay on SNB-75 CNS it was 82.8%; with SNB-19 CNS, 86.1%; in the assay on U251 CNS, 85.8%; in the assay with PC-3 prostate it was 86.2%. The growth was 85.2% in the assay on UACC-62 melanoma; 74.4% in the assay with LOX IMVI melanoma; 113% in the assay with SK-MEL-28 melanoma; 92.4% in the assay with SK-MEL-2 melanoma; 90.3% in the assay on EKVX NSCLC; 94.2% with SN12C renal. Also, the growth is 56.7% in the assay on UO-31 renal; 128% in the assay on TK-10 renal; 82.9% in the assay with ACHN renal; 91.1% with CAKI-1 renal; 52.8% with A498 renal; 94.1% in the assay with CCRF-CEM leukemia. In the assay with MOLT-4 leukemia, the growth was 74.8%.
As to `COc1ccc(-c2cc(-c3ccc(Nc4nc(Nc5ccc(Cl)cc5)nc(Nc5ccc(Cl)cc5)n4)cc3)no2)cc1`, the growth in the assay on HCT-15 colon was 76.1%; in the assay on HT29 colon, 78.9%; in the assay with SNB-75 CNS, 89.1%; with SNB-19 CNS it was 107%; with U251 CNS, 62.4%; in the assay on PC-3 prostate, 60.5%. Further, the growth is 101% with UACC-62 melanoma; 89.7% in the assay on SK-MEL-28 melanoma; 58.1% in the assay on SK-MEL-2 melanoma; 76.3% in the assay on EKVX NSCLC; 94% in the assay with SN12C renal; 65.3% in the assay with UO-31 renal. Besides, the growth is 108% with TK-10 renal; 83.6% in the assay with ACHN renal; 83.3% in the assay on CAKI-1 renal; 86.8% in the assay on A498 renal; 38.9% in the assay with CCRF-CEM leukemia; 9.97% (active) in the assay on MOLT-4 leukemia.
In the case of `N#Cc1c(-c2ccc(Cl)cc2)nc(NN=Cc2cccc(Cl)c2)nc1N1CCOCC1`, the growth was 35.4% in the assay on HCT-15 colon; 40.4% with HT29 colon; 80.1% with SNB-75 CNS; 104% in the assay on SNB-19 CNS; 78.9% in the assay with U251 CNS; 73.5% in the assay on PC-3 prostate. Further, the growth in the assay with UACC-62 melanoma was 98.1%; in the assay on LOX IMVI melanoma, 85.5%; with SK-MEL-28 melanoma it was 106%; with SK-MEL-2 melanoma, 96.5%; in the assay with EKVX NSCLC, 77.7%; in the assay on SN12C renal it was 91.8%. Also, the growth in the assay on UO-31 renal was 53.5%; with TK-10 renal, 106%; in the assay with ACHN renal, 74.3%; in the assay with CAKI-1 renal it was 67.4%; in the assay with A498 renal, 42.2%; in the assay on CCRF-CEM leukemia, 72.5%. In addition, the growth in the assay on MOLT-4 leukemia is 53.3%.
